MITF act: increases MITF-driven TRPM1 promoter luciferase signal | SK-MEL-5 TRPM1-promoter luciferase, 24 h; % of positive control, neutral wells = 0 | 0.75% of 300,000 active | AID 588334 | activation, % at 12.5 µM;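 active means mean activation of at least 80% with every replicate also reaching 80%; inconclusive means mean reaches 80% but some replicate falls short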;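 further: 0% = neutral control wells and 100% = parthenolide positive control wells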
miR-122 sensor: miR-122 inhibition in Huh7 cells | Huh7 miR-122 Renilla luciferase sensor, 48 h; neutral wells = 0, positive control = 100 | activation (reporter increase), % at 12.5 µM | AID 602342 | 0.3% of 340,000 active;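 active means mean replicate activation score at least 90 and every replicate individually at or above 90; inconclusive means only one of the two criteria met; inactive means neither criterion met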;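 further: higher luciferase means less miR-122 activity so hits act as miR-122 inhibitors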
Env fusion inh: inhibitors of HIV Env-mediated cell fusion; 1.1% of 360,000 active; AID 651610; inhibition, % at 12.3 µM; HeLa-JRFL Env/CEM21 cell fusion, luciferase;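 active means mean replicate inhibition score of at least 50 and every replicate individually at or above 50; inconclusive means only one of the two criteria met; inactive means mean below 50 and not all replicates reaching 50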;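 further: 0% = plate neutral controls and 100% = maraviroc near 300 nM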
esBAF inh: SWI/SNF esBAF complex inhibition. 2% of 350,000 active. reporter increase, % at 12.5 µM. mouse ES cells, Bmi1-luciferase knock-in reporter, 24 h; 100% = twice the neutral-well signal. AID 602393; in the data active means activation above about 40%; inconclusive means no clear call, values can overlap the other calls;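 further: 0% = median of the plate's neutral control wells and 100% = double that signal; a rise in the Bmi1 reporter signal indicates esBAF inhibition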
Wnt bcat act: Wnt/beta-catenin pathway activation; Wnt/beta-catenin reporter cell assay, activator, plate reader; activation, % at 9.35 µM; 1.2% of 300,000 active; AID 743398; in the data active means activation above about 30%, passing the limit was not always enough; inconclusive means no clear call, values can overlap the other calls;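 further: 0% = neutral control wells and 100% = positive control wells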
Starred values were filed as active, the others as inactive; i = inactive; u = inconclusive; x = not tested or not shown; ! = a repeat was not active; [ ] = another dose, or the depositor's remark. Most compounds without a hit are left out; they make up all but 3.4% or so of the library.

SMILES	MITF act	miR-122 sensor	Env fusion inh	esBAF inh	Wnt bcat act
N/C(=N\OC(=O)CN1C(=O)c2ccccc2C1=O)c1ccc(Cl)cc1	2	x	-2	x	-2
Cc1ccc(S(=O)(=O)Nc2ccc(-c3nc4ccc(C)cc4s3)cc2)cc1	14	x	x	x	1
CC1CCc2nc(NC(=O)C3CC3)sc2C1 (stereo unspecified)	41	5	x	x	x
O=C(c1cc([N+](=O)[O-])ccc1N1CCOCC1)N1CCN(c2ccccc2)CC1	-58	u	-106	-45	-2
COc1cc(/C=C/c2ccc3cccc(O)c3n2)cc(Br)c1OC	-1	x	-57	66*	u
O=C(NCc1ccco1)c1sc2cc(Cl)ccc2c1Cl	46	6	-61	6	16
CCNC(=O)Nc1ccc2c(c1)C(=O)N(C)[C@H]1CC[C@H](CC(=O)Nc3ccc(C)cc3)O[C@@H]1CO2	x	-10[16.7 µM]	x	3	x
COc1ccc(Cl)cc1C(=O)Nc1ccc2c(c1)OCO2	x	17	-12	51*	x
CC(=O)N(C)C[C@H]1Oc2cc(C#Cc3ccccc3)ccc2S(=O)(=O)N([C@@H](C)CO)C[C@H]1C	x	-5[16.7 µM]	9[16.7 µM]	-3	x
COCC(=O)N1C[C@@H](C)[C@@H](OC)CN(C)C(=O)c2cc(NC(=O)c3ccc(OC)cc3)ccc2OC[C@@H]1C	x	-3[16.7 µM]	17[16.7 µM]	-1	x
Cc1cc(C(=O)C(C)Sc2cccc[n+]2[O-])c(C)n1-c1ccc(Cl)cc1 (stereo unspecified)	20	3	7	62*	6
CCC(=O)N(CC)c1nc(-c2ccc(OC)cc2)cs1	72	3	-65	72*	26
COC(=O)c1ccc(N=NN2CCCCC2)cc1	89*	x	-48	x	0
C[C@@H]1CN([C@@H](C)CO)C(=O)c2cc(NC(=O)c3ccncc3)ccc2O[C@@H](C)CCCCO[C@@H]1CN(C)S(=O)(=O)c1cccs1	x	11[16.7 µM]	12[16.7 µM]	-5	x
Cc1ccc(C(=O)OCc2ccc3c(c2)OCO3)cc1S(=O)(=O)N1CCCCC1	-11	-6	55*	12	x
Cc1ccc(S(=O)(=O)N[C@H]2CC[C@H](CCn3cc(-c4cccc(F)c4)nn3)O[C@@H]2CO)cc1	x	x	22[16.7 µM]	-10	x
COC(=O)C(Cc1c[nH]c2ccccc12)NC(=O)c1cncc(Br)c1 (stereo unspecified)	-22	-5	13	-1	1
C[C@H]1CN([C@@H](C)CO)C(=O)c2cc(NC(=O)NC3CCCCC3)ccc2O[C@@H]1CN(C)S(=O)(=O)c1ccccc1	x	1[16.7 µM]	x	-2	x
Cc1ccc(NC(=O)NC(=O)CN2CCC(C(N)=O)CC2)c(C)c1	x	6	x	43*	30
O=S(=O)(N[C@@H]1CC[C@H](CCn2cc(C3CC3)nn2)O[C@H]1CO)c1ccc(Cl)cc1	x	x	3[16.7 µM]	2	x
C[C@H]1CCCCO[C@H](CN(C)Cc2ccc(C(=O)O)cc2)[C@@H](C)CN([C@@H](C)CO)C(=O)c2cc(NS(C)(=O)=O)ccc2O1	x	5[16.7 µM]	26[16.7 µM]	-4	x
Cc1cccc(C(=O)O/N=C(\N)c2ccc(Br)cc2)c1	21	2	x	x	x
CN(C)C(=O)/C(=C/c1cn(-c2ccccc2)nc1-c1cccc([N+](=O)[O-])c1)NC(=O)c1ccccc1	-13	-1	-16	-5	56*
Cc1cccc(N2C(=O)CC(SC(=Nc3ccccc3)Nc3ccccc3)C2=O)c1 (stereo unspecified)	-6	10	x	-2	x
CC1CC1C(=O)Nc1nc(-c2ccccn2)cs1 (stereo unspecified)	18	-7	x	51*	-2
SMILES	MITF act	miR-122 sensor	Env fusion inh	esBAF inh	Wnt bcat act
CCn1c(CSc2nc3ccccc3n2C)nc2ccccc21	15	-9	-78	7	-6
COc1cccc(S(=O)(=O)N(C)C[C@H]2Oc3cc(C4=CCCC4)ccc3S(=O)(=O)N([C@@H](C)CO)C[C@@H]2C)c1	x	27[16.7 µM]	-9[16.7 µM]	4	x
c1ccc(CCn2nnc3ccccc32)cc1	98*	-1	-19	31	54*
Cc1ccccc1CC1(C)C(=O)Nc2ccc(S(=O)(=O)NC3CCCCC3)cc21 (stereo unspecified)	x	u	17	1	1
CC(C)CCn1cnc2c(sc3nc4c(cc32)CSC(C)(C)C4)c1=O	85*	x	-23	x	-2
O=C(C[C@H]1C[C@H]2c3cc(NC(=O)Nc4ccccc4F)ccc3O[C@H]2[C@@H](CO)O1)NC1CCCC1	x	5[16.7 µM]	0[16.7 µM]	-1	x
Cc1ccc(NC(=O)c2c(C(F)(F)F)nn(C)c2SCc2cccc(C(F)(F)F)c2)cc1C	9	-15	87*	-8	8
O=C1CCCN1CCC(=O)N1CCCC(CO)(Cc2ccccc2)C1 (stereo unspecified)	49	-5	-40	63*	32*
COc1ccc(CNC(=O)C(=O)NCC(c2ccco2)N2CCOCC2)cc1 (stereo unspecified)	3	-5	-81	6	40*
C[C@H](CO)N1C[C@H](C)[C@@H](CN(C)CC2CCCCC2)Oc2c(NC(=O)C3CC3)cccc2C1=O	3	114*![16.7 µM]	36[16.7 µM]	-5	2
O=c1[nH]c2ccccc2c2nc3ccccn3c12	x	1	i	49*	-4
Cc1noc(C)c1NC(=O)Nc1ccc2c(c1)C(=O)N([C@H](C)CO)C[C@H](C)[C@H](CN(C)Cc1ccc(Cl)c(Cl)c1)OCCCC[C@@H](C)O2	x	-2[16.7 µM]	9[16.7 µM]	2	x
Clc1ccc(CSc2nnc(-c3ccncc3)o2)cc1	x	6	63*	3	x
COc1ccc(N/C=C\C(=O)c2ccc(C)cc2)cc1OC	57	0	15	52*	6
COCC(C)n1c(SCC(=O)NC(=O)Cc2ccccc2)nc2ccccc2c1=O (stereo unspecified)	-4	144*	19	-10	-4
COc1ccc(CN(C)C[C@H]2OCCCC[C@H](C)Oc3ccc(NC(=O)NC4CCCCC4)cc3C(=O)N([C@H](C)CO)C[C@@H]2C)cc1	x	12[16.7 µM]	-31[16.7 µM]	-2	x
CO[C@H]1CN(C)C(=O)c2ccc(NC(=O)C3CCC3)cc2OC[C@H](C)N(Cc2ccncc2)C[C@@H]1C	x	0[16.7 µM]	x	-4	x
Cc1ccc(OCc2cc(C(=O)N3CCN(C4CCCC4)CC3)no2)cc1C	12	x	-26	8	6
COc1ccccc1C(=O)Nc1nc2cc3c(cc2s1)OCO3	66	2	-45	57*	-1
COc1ccc(NC(=O)Nc2ccc3c(c2)[C@H]2C[C@H](CC(=O)N4CCCCC4)O[C@@H](CO)[C@H]2O3)cc1	x	-4[16.7 µM]	x	-4	x
CO[C@@H]1CN(C)C(=O)c2ccc(NS(C)(=O)=O)cc2OC[C@@H](C)N(C(=O)C2CCCCC2)C[C@H]1C	x	x	66*[16.7 µM]	-3	x
Cc1ccc(C(=O)Cn2nnc(-c3cccs3)n2)cc1	43	-7	10	20	40*
COc1ccc(NC(=S)NC(=O)C2CCC2)cc1	31	x	-19	47*	38*
Cc1cccc(-n2ncc3c(NCc4cccnc4)ncnc32)c1	67	9	-25	88*	21
COc1ccc(-n2c(C)cc(C(=O)NC3CCCCC3)c2C)cc1	43	x	x	54*	18
Cc1cccc(OCc2nc3ccccc3c(=O)n2N)c1	67	-6	-81	59*	25
COC(=O)c1ccc(CSc2nc3ccccc3o2)cc1	42	-2	-24	5	x
O=C(NC(=S)Nc1ccc2ncccc2c1)c1ccccc1	75	5	-28	67*	15

Bioassay records (PubChem)
